From PubChem BioAssay AID1490 (National Center for Advancing Translational Sciences (NCATS), 2009)
In all, about 310,000 compounds went through this assay and about 11,000 (3.5%) were called active. Inconclusive results (about 4%) are left out. The call rests on the fitted dose curve; in most records, active means well fitted inhibition curve with a large enough effect; inconclusive means small, poorly fitted or top-dose-only effect, or another doubt; inactive means no such curve, though single readings can be large or run the other way. Only a selection was taken, and actives are over-represented in it overall. Where a structure was tested more than once in an assay, its records may differ in their call.

target: 4'-phosphopantetheinyl transferase ffp (Bacillus subtilis) (UniProt Q9F4F7); assay: qHTS Assay for Inhibitors of Bacillus subtilis Sfp phosphopantetheinyl transferase (PPTase); conditions: Biochemical Sfp PPTase activity;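 further: the enzyme is Sfp with the accession as filed and its product quenches rhodamine fluorescence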;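 on largest response in the series, negative = inhibition: 0% = enzyme reaction without inhibitor and -100% = no enzyme wells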
Method in brief: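 Buffer: 50 mM Hepes-Na pH 7.6, 10 mM MgCl2, 0.01% Nonidet P-40, 0.01% BSA. Enzyme 15 nM, pre-exposed to compound 15 min; substrates then added and fluorescence change tracked over 30 min.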
Potency means the concentration at half of the fitted maximal effect.

| Structure (SMILES) | largest response in the series, negative = inhibition | Potency |
| --- | --- | --- |
| COC/C=C/C1=CC2=CC(=O)C(C)(OC(=O)CCC(=O)OC)C(=O)C2=CO1 (stereo not drawn) | -28.3% (inactive) | 56.2 µM (active) |
| Cc1cc(NC(=O)CSc2nc3c(cc2C#N)CCCCC3)no1 | 15.4% (inactive) |  |
| CCO/C=C1\C(=O)N(c2ccc(OCC)cc2)C(=O)c2ccccc21 | 3.31% (inactive) |  |
| Cc1ccc(NC(=O)Nc2cccnc2)cc1 | 2.48% (inactive) |  |
| CN(Cc1ccccc1)C(=O)CCc1ccccc1 | 20.4% (inactive) |  |
| O=C(NC(Cc1ccccc1)C(=O)O)/C(=C\c1ccccc1)NC(=O)c1ccco1 (stereo not drawn) | 16.2% (inactive) |  |
| CCC(=O)Nc1nc(C)c(C(=O)Nc2cccc(Cl)c2)s1 | 8.26% (inactive) |  |
| CCc1c(C)c2ccc(OC3CCCCC3=O)cc2oc1=O (stereo not drawn) | -0.0226% (inactive) |  |
| CC(C)(C)OC(=O)N1CCC(C(=O)NNC(=O)c2ccc(Cl)cc2Cl)CC1 | 5.93% (inactive) |  |
| C/C(=N\Nc1ccc(S(N)(=O)=O)cc1[N+](=O)[O-])c1cccs1 | 0.687% (inactive) |  |
| COc1ccc(N(CC(=O)NCC2CCCO2)C(=O)CCC(=O)Nc2nccs2)c(OC)c1 (stereo not drawn) | 26.6% (inactive) |  |
| N#CC1=C(N)C(C#N)(C#N)[C@H](c2ccsc2)[C@H]2COCC=C12 |  | 2.51 µM (active) |
| Nc1nnnn1/N=C/c1cccc(Br)c1 | 2.63% (inactive) |  |
| COc1cc(/C=C2/C(=O)ON=C2C)ccc1OCc1ccccc1F |  | 56.2 µM (active) |
| COC(=O)c1ccccc1NC(=S)NC(=O)c1ccccc1F | 10.1% (inactive) |  |
| CS(=O)(=O)c1sc(C(=O)NC(=S)Nc2ccc(OC(F)(F)F)cc2)c2c1C=CCC2 |  | 44.7 µM (active) |
| COCCNC(=O)Nc1ccc2nc(-c3ccco3)c(-c3ccco3)nc2c1 |  | 4.47 µM (active) |
| CCN(CC)c1ccc(/C=N/Nc2nc(C)cc(=O)[nH]2)cc1 | -16.8% (inactive) |  |
| CC(C)OCCCNC(=O)CN1C(=O)/C(=C/c2ccccc2F)Oc2ccccc21 | -3.78% (inactive) |  |
| CCN1CCN(c2sc(S(C)(=O)=O)nc2S(=O)(=O)c2ccc(Cl)cc2)CC1 | 14.2% (inactive) |  |
| O=C(c1cc(COc2cccc(C(F)(F)F)c2)on1)N1CCSCC1 | -6.37% (inactive) |  |
| CCn1c(-c2ccncc2)n[nH]c1=S |  | 39.8 µM (active) |
| COCCNC(=S)Nc1cc(S(=O)(=O)N2CCOCC2)ccc1N1CCCCC1 |  | 1 µM (active) |

| Structure (SMILES) | largest response in the series, negative = inhibition | Potency |
| --- | --- | --- |
| CCCSc1nc2sc3c(c2c(=O)n1-c1ccc(OC)cc1)CCN(C)C3 | -7.59% (inactive) |  |
| CC(CCO)Nc1nc2c([nH]1)c(=O)n(C)c(=O)n2C (stereo not drawn) | 11.2% (inactive) |  |
| CCOC(OCC)OCC | -10.1% (inactive) |  |
| O=C(CC(n1cncn1)C(Cl)(Cl)Cl)c1ccc([N+](=O)[O-])cc1 (stereo not drawn) |  | 44.7 µM (active) |
| Cn1c(SCC(=O)N2CCCC2)nnc1-c1ccc2c(c1)OCO2 | 8.6% (inactive) |  |
| CCN1/C(=C/C(=S)Nc2ccccc2)Sc2ccccc21 |  | 14.1 µM (active) |
| Cn1c(=O)c2c(nc(NCc3ccccc3)n2CC(N)=O)n(C)c1=O | 10.1% (inactive) |  |
| Cc1ccccc1C(=O)Nc1ccc(N2CCCCCC2)cc1 | -8.31% (inactive) |  |
| COc1ccccc1NC(=O)c1ccc2nc(N3C(=O)CCC3=O)sc2c1 | 10.7% (inactive) |  |
| N=c1c2c(-c3ccccc3)c(-c3ccccc3)oc2ncn1Cc1ccco1 | -5.12% (inactive) |  |
| C=CCn1c(=S)[nH]c2scc(-c3ccco3)c2c1=O |  | 20 µM (active) |
| Cc1ccc(NC(=O)Cn2nnc(C(=O)NCc3ccco3)c2N)c(C)c1 | -4.99% (inactive) |  |
| O=C(Nc1cccnc1Cl)c1cc(-c2cccc(Cl)c2)on1 | -6.07% (inactive) |  |
| COc1cc(C(=O)NC(=S)NCc2ccco2)cc(OC)c1OC |  | 44.7 µM (active) |
| O=C(Nc1ccc(N2CCOCC2)c(Cl)c1)c1ccc(S(=O)(=O)N2CCOCC2)cc1 | 10.6% (inactive) |  |
| CC1CN(CCOc2ccccc2[N+](=O)[O-])CC(C)O1 (stereo not drawn) | -26.3% (inactive) |  |
| O=C(CN1CCN(c2ccc(O)cc2)CC1)Nc1ccc(-c2ccccc2)cc1 |  | 44.7 µM (active) |
| O=C1N/C(=C/c2cccn2-c2ccccc2)C(=O)N1c1cccc(Cl)c1 | 12.7% (inactive) |  |
| Cc1nc2sc(C(c3ccco3)N3CCOCC3)c(O)n2n1 (stereo not drawn) | -2.77% (inactive) |  |
| Cc1n[nH]c(=O)c2c1nnn2Cc1ccc(F)cc1 | 6.71% (inactive) |  |
| COC(=O)CC1=NN(c2nc(C)cc(C)n2)C(=O)C1 |  | 50.1 µM (active) |
| COc1ccc(C)cc1NC(=O)CNCc1cccs1 | -7.78% (inactive) |  |
| CC(=O)c1ccc(NC(=O)c2cc(-c3cccs3)on2)cc1 | 1.32% (inactive) |  |

| Structure (SMILES) | largest response in the series, negative = inhibition | Potency |
| --- | --- | --- |
| COc1ccc(CNC(=O)c2ccc3oc(C(C)C)nc3c2)cc1 | 2.49% (inactive) |  |
| Cc1occc1C(=O)NC1CCCN(Cc2ccc(CC(C)C)cc2)C1 (stereo not drawn) | 10% (inactive) |  |
| COc1ccc(Cl)cc1NS(=O)(=O)c1cccc(C(=O)NCC2CCCO2)c1 (stereo not drawn) | 12.9% (inactive) |  |
| COc1ccccc1NC(=O)C(C)OC(=O)CC1CCCC1 (stereo not drawn) | 16.2% (inactive) |  |
| CC1(C)Cc2c(sc(NC(=O)C(=O)NCC3CCCO3)c2C(=O)O)CO1 (stereo not drawn) | 8.68% (inactive) |  |
| CCC(C)NCC(=O)Nc1ccc([N+](=O)[O-])cc1C(=O)Nc1ccccc1F (stereo not drawn) | 8.61% (inactive) |  |
| O=S(=O)(/N=C(/Nc1ccccn1)c1ccccc1)c1ccc(Cl)cc1 | 27.1% (inactive) |  |
| O=C(CSc1ncn[nH]1)Nc1nsc(-c2ccccc2)n1 | 9.26% (inactive) |  |
| CCCCc1nnc(NC(=O)CSc2nc(C)cc(=O)[nH]2)s1 | 9.76% (inactive) |  |
| CCOC(=O)C(C)n1cnc2c(nnn2-c2ccc(F)cc2)c1=O (stereo not drawn) | 8.12% (inactive) |  |
| CC(C)(C)C1C/C(=C/c2ccco2)C(=O)/C(=C/c2ccco2)C1 (stereo not drawn) |  | 20 µM (active) |
| Cc1ccc(F)c(NC(=O)CCOc2ccccc2C)c1 | -1.65% (inactive) |  |
| O=C(c1ccncc1)N1CCC2(CCN(Cc3cc(C(F)(F)F)cc(C(F)(F)F)c3)CC2)CC1 | 8.21% (inactive) |  |
| O=C(c1ccc(Cn2cc([N+](=O)[O-])cn2)o1)N1CCCC1 | 5.1% (inactive) |  |
| CN(CCC1CCOCC1)C(=O)CC1C(=O)NCCN1Cc1cccc(F)c1 (stereo not drawn) | 18.8% (inactive) |  |
| O=C(/C=C/c1ccco1)Nc1ccc(Oc2ccccc2)cc1 | 2.06% (inactive) |  |
| O=C(c1ccc(S(=O)(=O)c2ccccc2)cc1)N1CCCCCC1 | -3.64% (inactive) |  |
| Cc1ccccc1Cn1c(=O)[nH]c2ccccc21 | -2.4% (inactive) |  |
| O=[N+]([O-])c1c(NCCO)cc(Sc2nc3ccccc3s2)c2nonc12 |  | 6.31 µM (active) |
| CCOC(=O)N1CCN(C(=O)c2ccc3c(=O)n(CCc4ccc(OC)c(OC)c4)c(=O)[nH]c3c2)CC1 | 8.01% (inactive) |  |
| Cc1ccc(NC(=O)c2c(NC(=O)CCC(=O)O)sc3c2CCCCC3)cc1 |  | 11.2 µM (active) |
| COc1ccc2c(c1)O[C@@H](c1ccc3c(c1)OCO3)[C@H](OC(=O)NCCc1ccc(OC)c(OC)c1)C2=O | 6.18% (inactive) |  |
| CC(NCCc1ccc(S(N)(=O)=O)cc1)C(=O)NCc1ccccc1 (stereo not drawn) | 4.54% (inactive) |  |

| Structure (SMILES) | largest response in the series, negative = inhibition | Potency |
| --- | --- | --- |
| COc1ccc(CCNC(=O)c2ccccc2-c2ccccc2C(=O)O)cc1OC | 5.81% (inactive) |  |
| COc1ccc(/C=C(/NC(=O)c2ccco2)C(=O)Nc2ccc(C(C)=O)cc2)cc1 | 0.26% (inactive) |  |
| Oc1c(C=Nc2cccc3nsnc23)ccc2ccccc12 |  | 44.7 µM (active) |
| CCN1CCN(CCNC(=O)c2ccc3c(c2)NC(=O)/C(=C\c2ccc(OC)c(OC)c2)S3)CC1 | -5.49% (inactive) |  |
| O=S(=O)(NCc1ccccc1)c1ccc(S(=O)(=O)N2CCCC2)cc1 | -13.6% (inactive) |  |
| Cc1ccc(S(=O)(=O)N(CC(O)CN2C(=O)NC(C)(C)C2=O)c2cccc([N+](=O)[O-])c2)cc1 (stereo not drawn) | 5.58% (inactive) |  |
| CC(C)(C)OC(=O)NCCCCC1=CC2=CC(=O)C(C)(OC(=O)c3cccs3)C(=O)C2=CO1 (stereo not drawn) | -1.92% (inactive) |  |
| CC(=O)Nc1cccc(NC(=O)CSc2nccn2Cc2ccc(F)cc2)c1 | 11.3% (inactive) |  |
| Cc1cc(C)n(-c2ccc(NC(=O)C3CCCCN3C(=O)c3cccs3)cc2)n1 (stereo not drawn) | 4.09% (inactive) |  |
| Cc1cc2[nH]ncc2cc1NC(=S)NC(=O)c1ccccc1 | 1.08% (inactive) |  |
| COc1ccccc1NC(=O)CSc1nnc(CNC(=O)c2ccccc2F)o1 | 15.2% (inactive) |  |
| CC(C)OC(=O)c1cc(NC(=O)C2C3CCC(O3)C2C(=O)O)cc(C(=O)OC(C)C)c1 (stereo not drawn) | 12.5% (inactive) |  |
| CC1CN(CCCOc2ccccc2-c2ccccc2)CC(C)O1 (stereo not drawn) |  | 56.2 µM (active) |
| Cc1cccn2cc(-c3cccc(S(=O)(=O)N4CCCCC4)c3)nc12 | -2.13% (inactive) |  |
| O=C(O)C1CCCN1C1=NS(=O)(=O)c2ccccc21 (stereo not drawn) | 13.1% (inactive) |  |
| CC(CC(=O)N1CCN(c2ccccc2)CC1)S(=O)(=O)c1ccc2c(c1)NC(=O)CS2 (stereo not drawn) | 13.4% (inactive) |  |
| Cc1cc(Cl)ccc1OCCCC(=O)Nc1cccc(-n2cnnn2)c1 | 1.31% (inactive) |  |
| COC(=O)/C=C\C(=O)Nc1cccc([N+](=O)[O-])c1 |  | 3.55 µM (active) |
| CN(Cc1ccccc1)C(=O)CSc1nc2ccccc2[nH]1 | 9.63% (inactive) |  |
| O=C(c1ccccc1F)N1CCN(S(=O)(=O)c2ccc(Br)cc2)CC1 | 9.87% (inactive) |  |
| CN(CC(=O)NCCN1CCOCC1)S(=O)(=O)c1ccc(F)cc1 | 16.5% (inactive) |  |
| COc1ccc(C(=O)OCC(=O)Nc2cccc(C(C)=O)c2)cc1OC | 11.4% (inactive) |  |
| COc1ccc(NC(=O)N2CCCC2C(=O)NCc2ccccc2Cl)cc1 (stereo not drawn) | 1.27% (inactive) |  |
